Calls of active or inactive are those of the source.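 The calls were made as follows: active = mean z-score across replicates of 1.96 or higher in either the MELAS or the Rieske mutant cell line; inactive = the rest.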
Assay: MELAS cybrid and Rieske KO viability enhancers – cell-based, MELAS cybrids, Rieske KO mouse fibroblasts, CellTiter-Glo, primary screen (AID 1508586);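 also: test concentration not given here; z relative to plate mean and SD of compound and empty wells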
Conditions: MELAS cybrid survival, low glucose, CellTiter-Glo 48 h; stronger effect = higher value

Compound	z-score
CCC(C)C(=O)Nc1c(C(=O)OC)n(CC2CCCO2)c2ncc(NC3CCSC3)cc12 (centres undefined)	-0.0694 (inactive)
O=C(Nc1ccccc1Cl)N[C@H]1C[C@H]2C(=O)N[C@H](Cc3ccc(O)cc3)C(=O)N2C1	-0.242 (inactive)
COCCn1c(C(=O)OC)c(NC(=O)Cc2ccccc2)c2cc(NC(C)CCO)cnc21 (centres undefined)	-0.113 (inactive)
C=CCn1nc(C(=O)N2CCSCC2)c2c1CCC(N1CCOc3ccc(Cl)cc3C1)C2 (centres undefined)	-0.526 (inactive)
CC(C)CCN1C(=O)N(C(C)C)C(=O)C12CCN(Cc1ccc(CN3CCCCC3)s1)CC2	-0.0425 (inactive)
Cc1cc(-c2cc3c(n(Cc4cccnc4)c2=O)CCN(C(=O)C2Cc4ccccc4O2)C3)ccc1F (centres undefined)	-0.406 (inactive)
COc1cc(CN2CCc3c(cc(-c4cccc(F)c4)c(=O)n3CCn3ccc(C)n3)C2)ccc1O	0.37 (inactive)
CCOC(=O)c1nn(CC)c2c1CN(C(=O)Cn1nc(-c3ccccc3)c3ccccc3c1=O)CC2	-0.0607 (inactive)
CC1=C(C(=O)N2CC(=O)N(CC(C)C)CC(OCc3ccccc3)C2)OCCO1 (centres undefined)	0.636 (inactive)
CCN1C(=O)N(CC(N)=O)C(=O)C12CCN(CC(C)Cc1ccc3c(c1)OCO3)CC2 (centres undefined)	0.0615 (inactive)
CCCCNC(=O)[C@@H]1C[C@H](CN2CCOCC2)CN(Cc2ccc(OC)c(OC)c2)C1	-0.184 (inactive)
COc1cc(CN2CC(=O)N(CC3CCOCC3)CC(OCc3ccccn3)C2)cc2c1OCO2 (centres undefined)	-0.369
Cc1ccc(-c2cc(C(=O)N3CCSCC3)cc(S(=O)(=O)N3CCOCC3)c2)s1	-0.321 (inactive)
CC(C)CNC(=O)[C@@H]1C[C@H](CN2CCOCC2)CN(Cc2ccccc2)C1	0.428 (inactive)
CCn1c(C(=O)OC)c(NC(C)=O)c2cc(NCc3ccc(OC)cc3)cnc21	-0.521 (inactive)
Cc1ccc(S(=O)(=O)N2CCN3C(=O)[C@H](Cc4ccc(Cl)cc4)NC(=O)[C@H]3C2)cc1	1.43 (inactive)
CC(C)CNC(=O)[C@@H]1C[C@H](CN2CCOCC2)CN(Cc2ccncc2)C1	-0.456 (inactive)
COc1cc(CN2CCc3c(c(C(=O)NCCCN4CCOCC4)nn3C)C2)cc2c1OCO2	0.109 (inactive)
O=C(NCc1cccc(F)c1)N[C@H]1C[C@H]2C(=O)N[C@@H](COCc3ccccc3)C(=O)N2C1	0.777 (inactive)
COCCCN1C(=O)N(Cc2ccccc2)C(=O)C12CCN(Cc1ccc(-c3ccco3)cc1)CC2	0.678 (inactive)

Compound	z-score
CCCCNC(=O)[C@@H]1C[C@H](CN2CCOCC2)CN(Cc2ccc3ccccc3c2)C1	0.321 (inactive)
CN(C)CCCNC(=O)[C@@H]1C[C@H](CN2CCOCC2)CN(CCc2ccccc2)C1	-0.339 (inactive)
C[C@@H](NC(=O)N[C@H]1C[C@H]2C(=O)N[C@H](Cc3ccc(O)cc3)C(=O)N2C1)c1ccccc1	-0.3 (inactive)
COc1cccc(C(=O)N2CCN3C(=O)[C@@H]4C[C@@H](O)CN4C(=O)[C@H]3C2)c1	-0.0988 (inactive)
CC(C)N1CCN(C(=O)c2cc(-c3ccccc3)cc(S(=O)(=O)N3CCSCC3)c2)CC1	-0.246 (inactive)
C=CCn1nc(C(=O)N2CCSCC2)c2c1CCC(NCCCSC)C2 (centres undefined)	-0.0452 (inactive)
CCn1nc(C(=O)N2CCCCC2)c2c1CCC(NCc1ccc3c(c1)OCO3)C2 (centres undefined)	-0.251 (inactive)
COc1ccc(-c2cc3c(n(C)c2=O)CCN(C2CCSC2)C3)c2ccc(C)nc12 (centres undefined)	-0.852 (inactive)
CC(C)[C@@H]1NC(=O)[C@@H]2C[C@H](NC(=O)c3cccc(Cl)c3)CN2C1=O	9 (active)
CC(C)N1C(=O)N(C)C2(CCN(Cc3ccc4c(c3)Cc3ccccc3-4)CC2)C1=O	-0.247 (inactive)
O=C(NCCN1CCOCC1)c1cc(-c2ccccc2)cc(S(=O)(=O)N2CCSCC2)c1	-0.0926 (inactive)
CC(C)NS(=O)(=O)c1cc(NCc2cnn(C)c2)cc(C(=O)NCc2cn3ccccc3n2)c1	-0.615 (inactive)
O=C(NCC1CCCO1)[C@@H]1C[C@H](CN2CCOCC2)CN(Cc2ccc3ccccc3c2)C1 (some centres undefined)	-0.349 (inactive)
Cc1ccc(-c2cc(C(=O)NCC3CC3)cc(S(=O)(=O)N3CCOCC3)c2)s1	-0.142 (inactive)
C[C@H]1NC(=O)[C@H]2CN(C(=O)Oc3ccc(Cl)cc3)CCN2C1=O	-0.514 (inactive)
O=C1[C@@H]2C[C@@H](O)CN2C(=O)[C@H]2CN(Cc3ccc(CN4CCCCC4)s3)CCN12	-0.179 (inactive)
COC(=O)CCN1CC(OCc2ccncc2)CN(C(=O)Cc2c(F)cccc2Cl)CC1=O (centres undefined)	-0.399 (inactive)
Cn1nc(C(=O)N2CCCCCC2)c2c1CCC(NCc1ccc(C(F)(F)F)cc1)C2 (centres undefined)	-0.174 (inactive)
CC(C)CN1C[C@@H](CN2CCOCC2)C[C@@H](C(=O)N2CCCC2)C1	-0.0982 (inactive)

— PubChem BioAssay
